Results published in paper PMC4336329 (PLoS ONE, 2015).
The campaign covered roughly 310,000 compounds. About 14,000 (4.5%) showed an effect of 50% or more. Effects have a minus sign here. For the sample, strong results were picked, then their nearest neighbours and some compounds at random.

These compounds were tested against human ether-à-go-go-related gene (hERG) potassium channel (human, UniProt Q12809) (assay: primary screen, population patch clamp on CHO cells stably expressing hERG; higher = less effect of the substance).
human ether-à-go-go-related gene (hERG) potassium channel, sequence (Q12809 whole entry, looked up): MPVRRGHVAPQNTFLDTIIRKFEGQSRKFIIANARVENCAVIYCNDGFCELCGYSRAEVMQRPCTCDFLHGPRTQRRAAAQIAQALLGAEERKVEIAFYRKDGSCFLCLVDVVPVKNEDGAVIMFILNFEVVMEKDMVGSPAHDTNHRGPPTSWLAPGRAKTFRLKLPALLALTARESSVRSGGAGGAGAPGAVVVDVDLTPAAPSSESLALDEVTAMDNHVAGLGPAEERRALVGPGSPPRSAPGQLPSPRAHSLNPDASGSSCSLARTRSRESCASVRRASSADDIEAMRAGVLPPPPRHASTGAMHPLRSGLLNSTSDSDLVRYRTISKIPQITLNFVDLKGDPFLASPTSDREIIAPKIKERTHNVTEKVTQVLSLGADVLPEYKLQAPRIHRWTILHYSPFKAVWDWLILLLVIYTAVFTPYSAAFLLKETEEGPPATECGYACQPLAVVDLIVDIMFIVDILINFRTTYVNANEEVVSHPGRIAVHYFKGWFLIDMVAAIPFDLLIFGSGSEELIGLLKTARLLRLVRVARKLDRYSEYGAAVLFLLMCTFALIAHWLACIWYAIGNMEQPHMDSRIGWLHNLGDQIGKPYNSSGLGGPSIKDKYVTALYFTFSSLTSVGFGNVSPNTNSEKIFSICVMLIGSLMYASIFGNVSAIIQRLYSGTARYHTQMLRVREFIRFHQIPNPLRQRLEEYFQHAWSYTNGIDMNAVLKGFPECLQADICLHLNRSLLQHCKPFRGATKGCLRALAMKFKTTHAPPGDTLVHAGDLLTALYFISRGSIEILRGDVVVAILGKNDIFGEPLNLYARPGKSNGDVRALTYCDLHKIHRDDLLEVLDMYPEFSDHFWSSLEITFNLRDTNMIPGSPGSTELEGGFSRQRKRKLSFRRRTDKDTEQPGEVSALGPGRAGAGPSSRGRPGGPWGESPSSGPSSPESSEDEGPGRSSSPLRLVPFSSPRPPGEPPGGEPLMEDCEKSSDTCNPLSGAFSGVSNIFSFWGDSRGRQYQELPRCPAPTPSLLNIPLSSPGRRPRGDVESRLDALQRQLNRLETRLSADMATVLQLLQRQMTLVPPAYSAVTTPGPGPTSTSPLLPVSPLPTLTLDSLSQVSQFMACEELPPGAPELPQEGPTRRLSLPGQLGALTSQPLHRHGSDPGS
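Note: peak tail current of the secondary pulse compared with the same well before compound.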

Row | SMILES | hERG current change (%, negative = inhibition) at 10uM
1 | CCOC(=O)c1c(CNc2ccncc2)n(C)c2cc(Br)c(O)cc12.Cl | 18.8%
2 | CC1(c2ccccc2Cl)NC(=O)N(CC(=O)N2CCN(S(=O)(=O)c3ccccc3)CC2)C1=O (stereo not drawn) | 7.55%
3 | Cn1c(-c2ccccc2)cnc1SCc1nc2ccccc2c(=O)[nH]1 | -59.9%
4 | COc1ccccc1CNC(=O)CN1CCC(NC(=O)c2ccccc2F)CC1.Cl | -14.5%
5 | CCOC(=O)c1ccc(NC(=O)c2nc[nH]c2C(=O)N2CCc3ccccc3C2)cc1 | 0.122%
6 | O=C(NCC(c1cccnc1)N1CCOCC1)C1CCCCC1 (stereo not drawn) | 5%
7 | CC(C)S(=O)(=O)C1=NSC2=NC(=O)/C(=C\c3ccc(OC(=O)c4ccco4)cc3)C(=N)N21 | 12.8%
8 | COc1ccc(-c2nnc(OCc3nc4ccccc4n3C)c3ccccc23)cc1 | -40.2%
9 | COc1ccc(OC)c(CNCc2ccc3c(c2)OCO3)c1.O=C(O)C(=O)O | -4.43%
10 | COc1ccc2c(c1)OC[C@H]1[C@H]2N2C(=O)CN(CC3CCCO3)C(=O)[C@@]2(C)[C@H]1c1ccccc1 (stereo partly drawn) | -1.62%
11 | O=C(CSc1cccc(C(F)(F)F)c1)Nc1cc(S(=O)(=O)N2CCCC2)ccc1Cl | -5.28%
12 | CCOC(=O)c1ccc(-n2c(CN3CCN(CC)CC3)nc3ccc([N+](=O)[O-])cc3c2=O)cc1 | -55%
13 | Cn1nc(C(=O)NNC(=O)CCc2ccccc2Cl)c2ccccc2c1=O | -53.9%
14 | CC(C)C(=O)Nc1ccc(NC(=O)c2ccc([N+](=O)[O-])cc2Cl)cc1 | 5.02%
15 | O=C(NCC(c1ccco1)N1CCCC1)c1cn(Cc2ccccc2)nc1-c1ccccc1 (stereo not drawn) | -58.5%
16 | O=C(CSCc1ccc(Cl)cc1)Nc1nccs1 | 6.08%
17 | Cc1ccc2c(c1)-c1ncc(C(=O)c3cc(Br)ccc3O)cc1CO2 | 15.7%
18 | Cc1cccc(OCC(=O)Nc2ccccc2N2CCCCC2)c1 | 2.17%
19 | CC(=O)Nc1c(NCC(C)C)c2ccccc2oc1=O | 16.7%
20 | CCOC(=O)CNC(=O)C1CCN(S(=O)(=O)c2ccc(-c3nn[nH]n3)cc2)CC1 | 8.58%
21 | CCNC(=S)N/N=C(\C)c1cccc([N+](=O)[O-])c1 | -45.9%
22 | CS(=O)(=O)N(CC(O)Cn1c2ccccc2c2ccccc21)c1cccc2ccccc12 (stereo not drawn) | 0.652%
23 | O=c1c2ccccc2nc2n1CCCCC2 | -4.17%
24 | CCOC(=O)Cc1csc(NS(=O)(=O)Cc2ccccc2)n1 | 3.54%
